Test results from PubChem BioAssay AID1159580 (chemical genetic matrix, 2015).
The whole screen tested about 5,500 compounds, of which about 2,000 (36%) were called active. Inconclusive results (about 18%) are left out. Cut-off read from the data, not from the text of the source: active = normalized growth mostly below about 0.91 (no sharp cut-off); inconclusive = no clear call, values can overlap the other calls; inactive = mostly above about 0.92. Some of the results follow.

Assay: chemical genetic growth profiling, strain panel (AID 1159580);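 note: tested at 20 µM; growth read once vehicle control cultures reached saturation at 30 °C; 1 = growth at the plate median or of vehicle wells; lower values mean less growth of the strain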
Details: S. cerevisiae deletion strains, growth OD
[1] = locus YHR030C, strain SLT2, hits give low values
[2] = locus YHR079C, strain IRE1, hits give low values
[3] = locus YJL095W, strain BCK1, hits give low values
[4] = locus YJR066W, strain TOR1, hits give low values
[5] = locus YLR113W, strain HOG1, hits give low values
[6] = locus YNL183C, strain NPR1, hits give low values
[7] = locus YOR231W, strain MKK1, hits give low values
[8] = locus YPL256C, strain CLN2, hits give low values

Measured: normalized growth

[Li+]
inactive: locus YAL013W, strain DEP1, hits give low values 1.01 | locus YAL040C, strain CLN3, hits give low values 0.996 | locus YCL061C, strain MRC1 (second series), hits give low values 1.01 | locus YDR150W, strain NUM1, hits give low values 1.02 | locus YDR363W, strain ESC2, hits give low values 1.01 | locus YER002W, strain NOP16, hits give low values 1 | locus YGR229C, strain SMI1, hits give low values 1.02 | locus YMR307W, strain GAS1, hits give low values 0.994 | locus YNL175C, strain NOP13, hits give low values 1 | locus YNL197C, strain WHI3, hits give low values 1.02 | locus YNL224C, strain SQS1, hits give low values 1 | locus YOR083W, strain WHI5 (second series), hits give low values 1.01 | locus YPL241C, strain CIN2, hits give low values 1.01

c1ccc(-c2ccc(C(c3ccccc3)n3ccnc3)cc2)cc1 (stereo not drawn)
active: locus YAL021C, strain ccr4, hits give low values 0.0644 | locus YAL026C, strain drs2, hits give low values 0.0618 | locus YAL030W, strain snc1, hits give low values 0.0587 | locus YBL061C, strain skt5, hits give low values 0.0709 | locus YBR009C, strain hhf1, hits give low values 0.0624 | locus YBR023C, strain chs3, hits give low values 0.0697 | locus YBR171W, strain sec66, hits give low values 0.0929 | locus YBR231C, strain swc5, hits give low values 0.0689 | locus YBR279W, strain paf1, hits give low values 0.0719 | locus YCL011C, strain gbp2, hits give low values 0.0606 | locus YCL016C, strain dcc1, hits give low values 0.0733 | locus YCL069W, strain vba3, hits give low values 0.066 | locus YCR088W, strain abp1, hits give low values 0.0692 | locus YDL005C, strain med2, hits give low values 0.0767 | locus YDL040C, strain nat1, hits give low values 0.0668 | locus YDR001C, strain nth1, hits give low values 0.067 | locus YDR069C, strain doa4, hits give low values 0.0703 | locus YDR137W, strain rgp1, hits give low values 0.127 | locus YDR159W, strain sac3, hits give low values 0.0937 | locus YDR195W, strain ref2 0.13 | locus YDR297W, strain sur2, hits give low values 0.0659 | locus YDR334W, strain swr1, hits give low values 0.0716 | locus YDR335W, strain msn5, hits give low values 0.0638 | locus YDR392W, strain spt3, hits give low values 0.0713 | locus YEL003W, strain gim4, hits give low values 0.0535 | locus YEL037C, strain rad23, hits give low values 0.0622 | locus YEL061C, strain CIN8 (second series), hits give low values 0.0652 | locus YER015W, strain faa2, hits give low values 0.0699 | locus YER016W, strain bim1, hits give low values 0.0698 | locus YER111C, strain swi4, hits give low values 0.0902 | locus YER155C, strain BEM2 (second series), hits give low values 0.0914 | locus YFR010W, strain ubp6, hits give low values 0.0846 | locus YGL167C, strain pmr1, hits give low values 0.124 | locus YGL173C, strain kem1, hits give low values 0.0886 | locus YGL227W, strain vid30, hits give low values 0.077 | locus YGL240W, strain doc1, hits give low values 0.108 | locus YGL253W, strain hxk2, hits give low values 0.0596 | locus YHR013C, strain ard1, hits give low values 0.105 | locus YHR027C, strain rpn1, hits give low values 0.0776 | [1] 0.105 | [2] 0.13 | locus YHR142W, strain chs7, hits give low values 0.0799 | locus YJL092W, strain hpr5, hits give low values 0.0642 | locus YJL095W, strain BCK1 (second series), hits give low values 0.0592 | [3] 0.127 | locus YJL115W, strain asf1, hits give low values 0.087 | locus YJL129C, strain trk1, hits give low values 0.102 | locus YJL154C, strain vps35, hits give low values 0.0754 | locus YJL164C, strain tpk1, hits give low values 0.0615 | locus YJL166W, strain qcr8, hits give low values 0.0657 | locus YJL187C, strain SWE1, hits give low values 0.0683 | [4] 0.0151 | locus YKL160W, strain elf1, hits give low values 0.0739 | locus YKR026C, strain gcn3, hits give low values 0.0725 | locus YKR091W, strain srl3, hits give low values 0.066 | locus YLL001W, strain dnm1, hits give low values 0.0668 | locus YLL026W, hits give low values 0.0595 | locus YLL041C, strain sdh2, hits give low values 0.0629 | locus YLR027C, strain aat2, hits give low values 0.0596 | [5] 0.164 | locus YLR221C, strain rsa3, hits give low values 0.0622 | locus YLR258W, strain gsy2, hits give low values 0.0654 | locus YLR262C, strain YPT6 (second series), hits give low values 0.0894 | locus YLR320W, strain mms22, hits give low values 0.0767 | locus YLR342W, strain FKS1, hits give low values 0.0755 | locus YLR357W, strain rsc2, hits give low values 0.128 | locus YLR370C, strain arc18, hits give low values 0.0619 | locus YLR384C, strain iki3, hits give low values 0.0674 | locus YML120C, strain ndi1, hits give low values 0.0564 | locus YMR058W, strain fet3, hits give low values 0.068 | locus YMR125W, strain sto1, hits give low values 0.082 | locus YMR129W, hits give low values 0.0621 | locus YMR205C, strain PFK2, hits give low values 0.0925 | locus YMR231W, strain pep5, hits give low values 0.179 | locus YNL071W, strain lat1, hits give low values 0.0616 | [6] 0.0338 | locus YNL209W, strain ssb2, hits give low values 0.0868 | locus YNL248C, strain rpa49, hits give low values 0.0877 | locus YNL322C, strain KRE1 (second series), hits give low values 0.08 | locus YNR049C, strain mso1, hits give low values 0.0653 | locus YOR001W, strain rrp6, hits give low values 0.075 | locus YOR070C, strain gyp1, hits give low values 0.0635 | locus YOR080W, strain dia2, hits give low values 0.0729 | locus YOR083W, strain WHI5, hits give low values 0.0687 | locus YOR106W, strain vam3, hits give low values 0.0685 | [7] 0.141 | locus YOR265W, strain rbl2, hits give low values 0.0651 | locus YOR270C, strain vph1, hits give low values 0.0985 | locus YOR290C, strain snf2, hits give low values 0.0719 | locus YPL051W, strain arl3, hits give low values 0.0743 | locus YPL078C, strain atp4, hits give low values 0.07 | locus YPL106C, strain sse1, hits give low values 0.116 | locus YPL240C, strain hsp82, hits give low values 0.0631 | [8] 0.153

O=C(NCc1ccco1)c1csc(C2COc3ccccc3O2)n1 (stereo not drawn)
active: locus YDR052C, strain DBF4, hits give low values 0.909 | locus YDR054C, strain cdc34, hits give low values 0.875 | locus YFR019W, strain FAB1, hits give low values 0.711 | locus YGR092W, strain DBF2, hits give low values 0.154 | [1] 0.623 | locus YJR066W, strain TOR1 (second series), hits give low values 0.343 | [5] 0.811 | locus YNL307C, strain MCK1 (second series), hits give low values 0.585 | locus YOL136C, strain PFK27, hits give low values 0.66 | locus YOR061W, strain CKA2, hits give low values 0.586 | [8] 0.754
inactive: locus YAR019C, strain CDC15, hits give low values 0.916 | locus YBL105C, strain PKC1, hits give low values 0.917 | locus YBR135W, strain CKS1, hits give low values 0.918 | locus YBR136W, strain MEC1, hits give low values 0.925 | locus YBR160W, strain CDC28, hits give low values 0.914 | locus YDL017W, strain CDC7, hits give low values 0.925 | locus YDL028C, strain MPS1, hits give low values 0.919 | locus YDL101C, strain DUN1, hits give low values 0.964 | locus YDL108W, strain KIN28, hits give low values 0.937 | locus YDL132W, strain cdc53, hits give low values 0.897 | locus YDL214C, strain PRR2, hits give low values 0.854 | locus YDR226W, strain ADK1, hits give low values 0.923 | locus YDR477W, strain SNF1, hits give low values 0.773 | locus YER123W, strain YCK3, hits give low values 0.663 | locus YER133W, strain GLC7, hits give low values 0.902 | locus YFL009W, strain cdc4, hits give low values 0.913 | locus YFL029C, strain CAK1, hits give low values 0.915 | locus YFR003C, strain YPI1, hits give low values 0.931 | locus YFR028C, strain CDC14, hits give low values 0.936 | locus YGR040W, strain KSS1, hits give low values 0.868 | locus YGR052W, strain FMP48, hits give low values 0.802 | [2] 0.712 | locus YHR082C, strain KSP1, hits give low values 0.896 | locus YHR205W, strain SCH9, hits give low values 0.894 | locus YIL147C, strain SLN1, hits give low values 0.922 | [3] 0.689 | locus YJL128C, strain PBS2, hits give low values 0.98 | locus YJL157C, strain FAR1, hits give low values 0.797 | locus YJR016C, strain ILV3, hits give low values 0.904 | [4] 0.745 | locus YKL048C, strain ELM1, hits give low values 0.906 | locus YKL067W, strain YNK1, hits give low values 0.841 | locus YKL101W, strain HSL1, hits give low values 0.873 | locus YKL193C, strain SDS22, hits give low values 0.932 | locus YKL203C, strain TOR2, hits give low values 0.851 | locus YLR133W, strain CKI1, hits give low values 0.845 | locus YLR403W, strain SFP1, hits give low values 0.839 | locus YML070W, strain DAK1, hits give low values 0.689 | locus YMR001C, strain CDC5, hits give low values 0.919 | locus YMR205C, strain PFK2 (second series), hits give low values 0.893 | locus YMR277W, strain FCP1, hits give low values 0.915 | locus YNL006W, strain LST8, hits give low values 0.926 | locus YNL020C, strain ARK1, hits give low values 0.843 | locus YNL161W, strain CBK1, hits give low values 0.921 | [6] 0.737 | locus YNL207W, strain RIO2, hits give low values 0.915 | locus YNL222W, strain SSU72, hits give low values 0.917 | locus YOL078W, strain AVO1, hits give low values 0.928 | locus YOR119C, strain RIO1, hits give low values 0.894 | [7] 0.746 | locus YOR329C, strain SCD5, hits give low values 0.909 | locus YPL031C, strain PHO85, hits give low values 0.85 | locus YPL153C, strain RAD53, hits give low values 0.773 | locus YPL204W, strain HRR25, hits give low values 0.796 | locus YPL209C, strain IPL1, hits give low values 0.923 | locus YPR025C, strain CCL1, hits give low values 0.916 | locus YPR106W, strain ISR1, hits give low values 0.956 | locus YPR111W, strain DBF20, hits give low values 0.947 | strain NNK1, hits give low values 0.944 | strain TSCII, hits give low values 0.92
